Assay results from PubChem BioAssay (NCATS).
Records with an inconclusive call do not appear. Where a call stands in place of a potency, no number is given. A number with no mark means an inactive call. Calls of active or inactive are those of the source. Unless noted, calls follow the shape of the dose curve; as a rule, active = well fitted curve in the direction sought with a large enough effect; inconclusive = small, poorly fitted or top-dose-only effect, or another doubt; inactive = no such curve, though single readings can be large; an effect the other way counts as inactive or inconclusive.

How the values were obtained:
[1] = qHTS for Inhibitors of Plasmodium falciparum (DD2) proliferation (AID 504314); also: potency is read from the fitted curve at half-maximal effect;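 as to activity, negative = inhibition: parasite DNA measured by SYBR Green fluorescence after red cell lysis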; settings: P. falciparum Dd2 in erythrocytes, SYBR Green growth, 72 h; series mostly up to 6.11 µM
Procedure, shortened: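 SYBR Green DNA-fluorescence growth assay: infected RBCs at 0.3% parasitemia, 2.5% hematocrit, 72 h compound exposure, 37C, 5% CO2; overnight lysis with dye at RT; normalized to 0.29 uM artemisinin and vehicle.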

[2] = qHTS for Inhibitors of Plasmodium falciparum (HB3) proliferation (AID 504318); also: nearly all actives have a fitted effect of over 60% in size; also: potency is read from the fitted curve at half-maximal effect; settings: P. falciparum HB3 in erythrocytes, SYBR Green DNA, 72 h; series mostly up to 7.21 µM
Procedure, shortened: (§1)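 Parasite growth measured as SYBR Green DNA fluorescence (ex 485, em 535 nm) after overnight lysis following 72 h culture at 37 °C, 0.3% parasitemia, 2.5% hematocrit. Values normalized against DMSO and 0.29 uM artemisinin controls, with plate-stack correction.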

[3] = qHTS for Inhibitors of Plasmodium falciparum (CP250) proliferation (AID 504320); settings: P. falciparum CP250 in erythrocytes, SYBR Green DNA, 72 h; series mostly up to 6.7 µM
Procedure, shortened: as §1

[4] = molecular target: Atrial natriuretic peptide receptor 1 (Homo sapiens) (UniProt P16066); assay: Natriuretic polypeptide receptor (hNpr1) antagonism - Pilot CMLD screen (AID 1347052; calls by dose curve;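 also: cGMP level read as GloSensor luciferase luminescence after agonist stimulation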; also: potency is read from the fitted curve at half-maximal effect); settings: HEK293 hNpr1 GloSensor cGMP luminescence, ANP-stimulated; series mostly up to 9.22 µM
[5] = qHTS for Inhibitors of Plasmodium falciparum (7G8) proliferation (AID 504316); also: nearly all actives have a fitted effect of over 65% in size; settings: P. falciparum 7G8 in erythrocytes, SYBR Green DNA, 72 h; series mostly up to 6.7 µM
Procedure, shortened: as §1

Atrial natriuretic peptide receptor 1 (Homo sapiens), sequence (P16066 whole entry, looked up): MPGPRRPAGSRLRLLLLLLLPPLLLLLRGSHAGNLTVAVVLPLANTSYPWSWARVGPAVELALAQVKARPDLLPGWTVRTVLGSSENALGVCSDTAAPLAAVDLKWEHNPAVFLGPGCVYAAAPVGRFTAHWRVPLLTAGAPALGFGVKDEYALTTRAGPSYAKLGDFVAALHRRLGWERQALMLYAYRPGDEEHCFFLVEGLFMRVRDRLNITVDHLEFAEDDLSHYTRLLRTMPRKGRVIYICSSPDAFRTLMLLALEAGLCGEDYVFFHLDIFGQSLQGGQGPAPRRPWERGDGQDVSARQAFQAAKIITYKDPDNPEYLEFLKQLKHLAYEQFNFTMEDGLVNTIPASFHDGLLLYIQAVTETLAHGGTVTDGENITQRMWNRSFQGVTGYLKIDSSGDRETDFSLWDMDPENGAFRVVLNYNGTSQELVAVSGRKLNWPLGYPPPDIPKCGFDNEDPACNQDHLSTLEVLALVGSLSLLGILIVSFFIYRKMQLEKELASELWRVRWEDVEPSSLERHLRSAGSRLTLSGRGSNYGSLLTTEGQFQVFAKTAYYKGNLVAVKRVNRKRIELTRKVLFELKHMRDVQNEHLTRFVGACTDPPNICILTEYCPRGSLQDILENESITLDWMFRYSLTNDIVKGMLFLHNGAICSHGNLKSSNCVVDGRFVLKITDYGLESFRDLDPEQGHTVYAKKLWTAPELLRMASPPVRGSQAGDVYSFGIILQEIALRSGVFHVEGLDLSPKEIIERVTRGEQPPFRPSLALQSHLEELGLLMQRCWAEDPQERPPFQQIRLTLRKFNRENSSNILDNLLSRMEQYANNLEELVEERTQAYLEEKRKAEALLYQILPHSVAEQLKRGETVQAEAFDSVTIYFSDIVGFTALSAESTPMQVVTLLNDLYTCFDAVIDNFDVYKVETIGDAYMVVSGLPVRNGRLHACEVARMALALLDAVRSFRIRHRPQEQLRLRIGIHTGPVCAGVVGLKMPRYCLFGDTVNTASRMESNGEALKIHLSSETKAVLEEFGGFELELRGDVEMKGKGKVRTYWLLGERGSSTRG

Compound | Potency [1] | Potency [2] | Potency [3] | Potency [4] | activity, negative = inhibition [1] | Potency [5]
C=CCC12OC3(OC)CC1[C@H](C)[C@@H](c1ccccc1)C2[C@]3(O)CC=C (some centres undefined) | inactive | inactive | inactive | inactive |  | 
Cc1cc(C)c(-c2cc([C@H](C)ON=C[C@@H](C)[C@H](OCc3ccccc3)C(C)C)on2)c(C)c1 | inactive | inactive | inactive | inactive |  | 
C[C@@H]1C=CCCO[C@]12C(=O)N(Cc1ccccc1C(F)(F)F)c1cccc(Br)c12 | inactive |  | inactive | inactive |  | 
COc1ccc(C=CN(CCc2ccc(OC)c(OC)c2)C(=O)c2ccccn2)cc1 | inactive | inactive | inactive | inactive |  | 
COC(=O)[C@H]1[C@@H](c2ccccc2)NC(=O)O[C@@H]1C | inactive | inactive | inactive | inactive |  | 
C=CCN1c2ccccc2[C@]23CCC(=O)N(CCc4ccccn4)C2=NC(C(=O)OC)=C(C(=O)OC)[C@H]13 | inactive |  | inactive | inactive |  | 
COC(=O)[C@]1(C=C2c3ccccc3C[C@H](OC)[C@@H]2C)[C@@H]2CC=C[C@@H]21 | inactive |  | inactive | inactive |  | 
C=C(C)C(O)C=Cc1ccccc1OC (centres undefined) | inactive |  | inactive | inactive |  | 
CC(CCN1CCc2nc(-c3ccccc3)c(-c3ccccc3)cc2C1)=NOC[C@@H](O)[C@H]1O[C@@H]2OC(C)(C)O[C@H]2[C@@H]1O | inactive |  | inactive | inactive |  | 
CCC=C1C(=O)[C@]2(C(=O)c3ccccc3)C[C@H]3CCC(CCC)(C2=O)[C@@]13OC | inactive |  | inactive | inactive |  | 
C#CCN1C(=O)CC[C@@]23C1=NC(C(=O)OC)=C(C(=O)OC)[C@@H]2N(CC=C(C)C)c1ccccc13 | inactive | inactive | inactive | inactive |  | 
C=CC1=C2C=C(C3CC3)N(CC(C)C)C=C2C(=O)C(C)(OC(=O)c2ccco2)C1=O (centres undefined) |  | inactive | inactive | inactive | -0.305% [at 1.12 µM] | 
COc1cc(C(CC2=C(c3ccccc3)Cc3ccccc32)NC(=O)C(F)(F)F)cc(OC)c1OC (centres undefined) | inactive |  | inactive | inactive |  | 
COc1ccc2c(c1)[C@@H](NC(=O)C(F)(F)F)C1CCCCC21c1ccccc1 (some centres undefined) | inactive |  | inactive | inactive |  | 
COCOc1c2c(c(OCOC)c3c(OCOC)cccc13)C(=NNS(=O)(=O)c1ccc(C)cc1)C1=C2CCCC1 | inactive |  | inactive | inactive |  | 
CCCCn1c(C)cc2c(c1=O)[C@H]1O[C@](c3ccsc3)(Cc3cc(OC)c(OC)cc31)O2 | inactive | inactive | inactive | inactive |  | 

Compound | Potency [1] | Potency [2] | Potency [3] | Potency [4] | activity, negative = inhibition [1] | Potency [5]
COC(=O)C1=C(C)C(=O)[C@]2(O)c3ccccc3N(C)[C@]12C | inactive | inactive | inactive | inactive |  | 
CC(=O)O[C@H](C(=O)O[C@@H]1C[C@@H](CCC[C@H]2O[C@H](C(=O)OC(C)C)CC[C@@H]2C)O[C@@H](CC#N)C1)c1ccccc1 | inactive |  | inactive | inactive |  | 
CCCCCC1=CC2=C(C(=O)OC)C(c3ccccc3)NC(=O)N2CC1 (centres undefined) | inactive |  | inactive | inactive |  | inactive
C#CCCCON=C1C[C@@H](O)[C@H](O)[C@H]2[C@@H]3C(=O)N(Cc4ccc5c(c4)OCO5)C(=O)[C@@H]3CC[C@H]12 | inactive |  | inactive | inactive |  | 
COc1cc2c(cc1OC)[C@@H]1O[C@](CCCCN3C(=O)c4ccccc4C3=O)(C2)OC2=C1C(=O)OC1(CCCCC1)C2 | 1690 nM (active) | 1900 nM (active) | inactive | inactive |  | 
CC1=C[C@@H](COCc2ccccc2)O[C@@]2(C1)C(=O)N(Cc1ccc(Br)cc1)c1ccccc12 | inactive |  | inactive | inactive |  | inactive
CC(C)=CCCC(C)=CCN1C(=O)[C@@]2(C[C@@H](C)C[C@@H](C)O2)c2ccccc21 | inactive |  | inactive | inactive |  | 
O=C1[C@H]2[C@@H]3[C@@H](O)[C@H](O)CC(=NOCc4ccccc4)[C@H]3CC[C@H]2C(=O)N1C1CCCCC1 | inactive | inactive | inactive | inactive |  | 
C=CC(=O)N1C(=O)c2ccccc2S1(=O)=O | inactive | inactive | inactive | 2990 nM (active) |  | 
COC(=O)CC=C[C@@H](C)[C@H](O)c1ccccc1Br | inactive | 1900 nM (active) |  | inactive |  | 
C=CCC12C=C(OC)C(=O)C(C1=O)C1c3ccccc3CC12 (centres undefined) | inactive | inactive | inactive | inactive |  | 
CCOC(=O)CCN1C(=O)[C@@H]2[C@H]3[C@H](O)[C@H](O)CC(=NNC(=O)OCc4ccccc4)[C@@H]3CC[C@H]2C1=O | inactive |  | inactive | inactive |  | 
Cc1cc2c(nc1C)CCCN2CC(O)CN1CCCc2nc(-c3ccc(Br)cc3)ccc21 (centres undefined) | inactive | inactive | inactive | inactive |  | 
CC(Nc1oc(-c2ccccc2)nc1-c1ccccc1)c1ccccc1 (centres undefined) | inactive | inactive | inactive | inactive |  | 
COC(=O)[C@@]1(C=C2c3ccc(F)cc3[C@@H](OC)[C@@H]2C)[C@@H]2C=CC[C@@H]21 | inactive |  | inactive | inactive |  | inactive
C=C(C)CCCN1C=C(C(=O)OCC)C(c2ccccc2)NC1=O (centres undefined) | inactive | inactive | inactive | inactive |  | 
